# The source made the active and inactive calls.
# Experiments:
# [1] = small molecules captured by biotinylated probe aFSTL3 – biochemical, small-molecule microarray, fluorescence 635/667, stem cell growth factor project, primary screen (AID 1064); conditions: higher = more signal;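 also: measures binding of the biotinylated anti-FSTL3 antibody to printed compounds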
# [2] = binders from COS7 lysate, DM2A8 probe, primary screen, torsin A project, cell lysate, small-molecule microarray, fluorescence 635/667 (AID 1065); conditions: higher = more signal, COS7 lysate expressing mutant human TOR1A
# [3] = small molecules captured by biotinylated probe aFGF2 – biochemical, small-molecule microarray, fluorescence 635/667, stem cell growth factor project, primary screen (AID 1067); conditions: higher = more signal;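 also: measures binding of biotinylated aFGF2 protein to printed compounds on slides; z-score merges feature fluorescence and signal-to-noise across triplicate slides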
# [4] = small molecules captured by biotinylated probe aFGF10 – biochemical, small-molecule microarray, fluorescence 635/667, stem cell growth factor project, primary screen (AID 1071); conditions: higher = more signal;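 also: score merges 667 nm spot intensity and signal to noise from triplicate slides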
# [5] = target: Neurogenic locus notch homolog protein 2 (Homo sapiens) (UniProt Q04721); assay: small molecules binding Notch2 protein – biochemical, small-molecule microarray, 635 nm fluorescence, stem cell growth factors, primary screen (AID 1073); conditions: higher = more signal
# [6] = target: Pro-neuregulin-1, membrane-bound isoform (Homo sapiens) (UniProt Q02297); assay: small molecules binding neuregulin-1 protein – biochemical, small-molecule microarray, fluorescence 635/667, psychiatric disease protein project, primary screen (AID 1075); conditions: NRG1 binding, 635 nm fluorescence, higher = more signal;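 also: score combines 667 nm spot fluorescence with signal to noise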
# [7] = tested on: Neuregulin-1 EGF-like domain; assay: small molecules binding NRG1 EGF domain – biochemical, small-molecule microarray, 635 nm fluorescence, primary screen (AID 1081); conditions: higher = more signal;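 also: binding of the protein to compounds printed on small-molecule microarray slides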
# [8] = FRG1 expression reporter modulators in myotubes – cell-based, C2C12 myotubes, firefly/Renilla luciferase, luminescence, FRG1 inhibition for FSHD, primary screen (AID 1084); conditions: FRG1 promoter luciferase, higher = more signal, called active from +8 up or from −8 down
# [9] = small molecules captured by biotinylated probe aFST – biochemical, small-molecule microarray, fluorescence 635/667, stem cell growth factor project, primary screen (AID 1086); conditions: higher = more signal;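 also: score merges 667 nm fluorescence with signal-to-noise of each printed compound spot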
# [10] = binders of probe aHhip on microarray, primary screen, stem cell growth factor project, biochemical, small-molecule microarray, fluorescence 635/667 (AID 1087); conditions: higher = more signal;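 also: score merges spot fluorescence at 667nm with spot signal to noise ratio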
# Pro-neuregulin-1, membrane-bound isoform (Homo sapiens), sequence (Q02297 whole entry, looked up, the tested form may be a part, canonical isoform): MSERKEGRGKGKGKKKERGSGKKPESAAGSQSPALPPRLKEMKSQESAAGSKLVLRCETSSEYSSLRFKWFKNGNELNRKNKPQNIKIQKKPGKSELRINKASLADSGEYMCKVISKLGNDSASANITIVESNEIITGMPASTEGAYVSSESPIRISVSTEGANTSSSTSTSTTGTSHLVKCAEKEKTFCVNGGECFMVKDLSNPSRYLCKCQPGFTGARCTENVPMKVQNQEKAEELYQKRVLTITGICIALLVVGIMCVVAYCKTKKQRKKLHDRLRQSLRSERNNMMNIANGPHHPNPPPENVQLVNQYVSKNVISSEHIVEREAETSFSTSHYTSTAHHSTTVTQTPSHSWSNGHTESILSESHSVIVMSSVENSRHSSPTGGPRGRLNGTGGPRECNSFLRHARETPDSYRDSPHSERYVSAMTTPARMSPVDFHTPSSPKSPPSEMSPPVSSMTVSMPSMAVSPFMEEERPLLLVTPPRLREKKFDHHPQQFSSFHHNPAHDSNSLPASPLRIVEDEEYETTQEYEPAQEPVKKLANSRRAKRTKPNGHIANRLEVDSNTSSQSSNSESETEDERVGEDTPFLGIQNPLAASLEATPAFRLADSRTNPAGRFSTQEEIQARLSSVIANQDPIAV
# Neurogenic locus notch homolog protein 2 (Homo sapiens), sequence (Q04721 whole entry, looked up, canonical isoform): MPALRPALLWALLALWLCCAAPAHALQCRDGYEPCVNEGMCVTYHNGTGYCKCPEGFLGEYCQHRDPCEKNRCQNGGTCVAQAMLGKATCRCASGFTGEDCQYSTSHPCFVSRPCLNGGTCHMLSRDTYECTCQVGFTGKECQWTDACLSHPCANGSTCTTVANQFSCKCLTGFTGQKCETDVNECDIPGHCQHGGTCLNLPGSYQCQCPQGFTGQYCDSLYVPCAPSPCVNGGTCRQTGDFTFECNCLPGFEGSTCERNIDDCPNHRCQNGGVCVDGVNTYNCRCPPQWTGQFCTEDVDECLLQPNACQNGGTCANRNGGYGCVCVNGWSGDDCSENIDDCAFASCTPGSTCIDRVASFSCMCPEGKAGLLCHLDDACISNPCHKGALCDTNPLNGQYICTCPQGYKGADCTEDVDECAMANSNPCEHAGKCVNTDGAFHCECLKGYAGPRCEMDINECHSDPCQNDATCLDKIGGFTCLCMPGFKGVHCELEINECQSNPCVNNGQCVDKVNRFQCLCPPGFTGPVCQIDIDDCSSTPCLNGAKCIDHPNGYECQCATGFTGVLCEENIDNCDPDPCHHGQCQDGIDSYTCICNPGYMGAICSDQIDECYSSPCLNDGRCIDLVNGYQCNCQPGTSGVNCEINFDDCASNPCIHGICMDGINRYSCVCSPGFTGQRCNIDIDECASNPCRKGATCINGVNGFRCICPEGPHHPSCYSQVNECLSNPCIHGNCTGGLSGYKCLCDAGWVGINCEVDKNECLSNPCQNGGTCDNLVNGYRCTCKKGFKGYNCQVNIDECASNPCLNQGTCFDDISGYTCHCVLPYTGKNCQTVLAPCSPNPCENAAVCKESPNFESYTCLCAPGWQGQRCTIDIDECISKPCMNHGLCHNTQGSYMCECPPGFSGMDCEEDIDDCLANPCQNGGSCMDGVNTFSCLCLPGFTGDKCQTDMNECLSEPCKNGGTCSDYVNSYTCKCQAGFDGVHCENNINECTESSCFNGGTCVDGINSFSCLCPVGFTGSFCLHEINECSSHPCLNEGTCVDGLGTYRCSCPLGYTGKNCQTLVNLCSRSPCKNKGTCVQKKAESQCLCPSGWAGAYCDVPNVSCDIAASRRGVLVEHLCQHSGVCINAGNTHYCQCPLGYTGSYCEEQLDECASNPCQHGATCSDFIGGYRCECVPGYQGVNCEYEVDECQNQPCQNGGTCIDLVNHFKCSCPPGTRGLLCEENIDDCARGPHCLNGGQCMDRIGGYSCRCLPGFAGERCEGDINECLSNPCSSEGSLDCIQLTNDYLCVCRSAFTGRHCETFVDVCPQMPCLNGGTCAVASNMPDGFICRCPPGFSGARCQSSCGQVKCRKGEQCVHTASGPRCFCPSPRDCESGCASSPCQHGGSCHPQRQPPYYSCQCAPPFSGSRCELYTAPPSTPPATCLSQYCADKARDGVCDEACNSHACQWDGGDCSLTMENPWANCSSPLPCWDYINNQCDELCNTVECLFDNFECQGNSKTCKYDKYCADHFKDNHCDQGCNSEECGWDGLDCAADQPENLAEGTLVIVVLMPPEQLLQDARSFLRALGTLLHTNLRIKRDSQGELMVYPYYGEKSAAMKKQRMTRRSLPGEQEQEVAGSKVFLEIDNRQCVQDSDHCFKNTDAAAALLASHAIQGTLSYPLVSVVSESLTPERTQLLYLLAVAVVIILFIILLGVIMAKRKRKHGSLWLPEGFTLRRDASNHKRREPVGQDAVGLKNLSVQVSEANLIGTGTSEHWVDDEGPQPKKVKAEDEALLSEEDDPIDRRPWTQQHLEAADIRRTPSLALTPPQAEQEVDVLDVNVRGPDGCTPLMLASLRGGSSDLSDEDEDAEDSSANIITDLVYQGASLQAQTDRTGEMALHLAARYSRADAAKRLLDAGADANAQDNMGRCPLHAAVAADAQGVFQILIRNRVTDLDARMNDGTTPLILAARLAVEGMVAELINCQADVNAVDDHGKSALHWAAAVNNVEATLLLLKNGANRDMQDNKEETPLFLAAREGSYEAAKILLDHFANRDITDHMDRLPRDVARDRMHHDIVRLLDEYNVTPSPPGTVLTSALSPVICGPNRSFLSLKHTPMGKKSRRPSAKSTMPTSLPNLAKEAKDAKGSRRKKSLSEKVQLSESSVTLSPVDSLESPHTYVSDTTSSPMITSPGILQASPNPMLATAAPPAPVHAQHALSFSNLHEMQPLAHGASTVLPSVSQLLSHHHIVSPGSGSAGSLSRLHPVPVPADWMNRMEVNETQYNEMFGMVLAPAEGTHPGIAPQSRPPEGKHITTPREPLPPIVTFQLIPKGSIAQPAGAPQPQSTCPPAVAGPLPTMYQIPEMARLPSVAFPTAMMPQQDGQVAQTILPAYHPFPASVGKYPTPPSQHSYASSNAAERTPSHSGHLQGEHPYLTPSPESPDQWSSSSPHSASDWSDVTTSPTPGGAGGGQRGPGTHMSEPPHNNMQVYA
SMILES,composite z-score [1],composite z-score [2],composite z-score [3],composite z-score [4],composite z-score [5],composite z-score [6],composite z-score [7],z-score [8],composite z-score [9],composite z-score [10]
CCOC(=O)C=Cc1cc(F)ccc1O,0.0251,0.17,0.0087,0.207,-0.0641,-0.0469,0.398,0.808 (inactive),-0.0919,0.0524
COc1ccc(C#Cc2ccc3c(c2)[C@]2(C(=O)N3)[C@H](C(=O)Nc3nc4ccccc4s3)[C@H]3C(=O)O[C@H](c4ccccc4)[C@H](c4ccccc4)N3[C@@H]2c2ccccc2OCCO)cc1,-0.0541,0.125,-0.024,0.313,0.98,0.907,0.919,0.716 (inactive),0.723,0.176
COc1cc2c(cc1O)C(c1cccs1)N(Cc1sc3ccccc3c1Cl)CC2 (stereo not given),-0.181,1.14,0.115,1.18,1.55,2.09,1.42,-0.19 (inactive),1.11,3.57
COCCOC(=O)N1C(=O)[C@@]2(c3cc(C#CCNC(N)=O)ccc31)[C@H](c1ccc(O)cc1)N1[C@H](c3ccccc3)[C@H](c3ccccc3)OC(=O)[C@H]1[C@@H]2C(N)=O,0.161,-0.412,-0.161,-0.484,-2.04,-0.702,-0.0682,0.0283 (inactive),-0.567,-0.39
COc1cc2c(cc1OC)CN(C(=O)[C@@H]1[C@H]3C(=O)O[C@H](c4ccccc4)[C@H](c4ccccc4)N3[C@H](c3ccc(O)cc3)[C@@]13C(=O)Nc1ccc(C#CCCO)cc13)CC2,-0.281,0.0865,-0.0962,0.658,0.711,1.39,1.17,-0.101 (inactive),0.628,-0.201
C=CCC(OC(C)=O)[C@@H]1[C@@H](N(Cc2cc3ccccc3o2)C(=O)c2ccc(-c3ccccc3)cc2)c2cc(OCCCO)ccc2N1C(=O)Cc1ccc(OC)cc1 (stereo not given in full),-0.0413,-0.183,-0.0002,0.248,0.0777,0.0526,-0.353,-0.802 (inactive),0.331,-0.189
O=C1C2C=CC(C(O)c3cccc(O)c3)N(Nc3ccccc3)C2C(=O)N1c1ccccc1 (stereo not given),-0.0667,-0.73,-0.0901,0.212,1.08,0.977,1.11,1.23 (inactive),0.35,-0.0003
COCCCNC(=O)[C@@H]1c2ccccc2C(=O)N(C2Cc3ccccc3C2)[C@H]1c1ccc(CO)cc1,-0.0989,0.703,-0.151,0.0338,-0.0746,0.209,1.4,0.0504 (inactive),0.506,-0.137
COc1ccc(C(=O)Nc2cccc(CN3C(=O)[C@]4(O[C@H](CCn5cc([C@H](O)c6ccccc6)nn5)[C@@H]([Si](C)(C)c5ccc(OC)cc5)[C@@H]4C)c4ccccc43)c2)cc1,0.243,-0.505,-0.0709,0.266,-0.122,1.04,0.933,-0.454 (inactive),0.0644,-0.0618
COc1ccc(CCNC(=O)[C@@]2(Cc3ccccc3I)c3ccccc3C(=O)N(Cc3ccccc3Cl)[C@H]2c2ccc(CO)cc2)cc1,0.696,0.348,0.189,0.0625,0.0077,1.8,1.22,-3.44 (inactive),0.262,0.674
COc1cc(NN2C(C(O)c3ccc(I)cc3)C=CC3C(=O)N(c4ccccc4)C(=O)C32)cc(OC)c1OC (stereo not given),0.32,0.808,0.145,0.868,1.55,2.04,1.35,-2.51 (inactive),1.22,0.415
CCOC(=O)C[C@H]1[C@H](OC(=O)c2cc3ccccc3oc2=O)[C@@H](NC(=O)c2ccc3ccccc3c2)c2cc(OCCCO)ccc2N1C(=O)Cc1ccc(OC)cc1,-0.59,-0.0976,-0.196,0.531,0.759,0.711,0.936,-0.0206 (inactive),0.73,0.0505
CCOC(=O)C=Cc1ccccc1O,-0.13,0.0396,-0.0156,0.205,0.578,-0.0345,0.614,0.911 (inactive),0.245,-0.0003
COC(=O)[C@@]1(Cc2ccccc2)[C@H]2c3cc(C(=O)N(C)C)n(CCn4cc([N+](=O)[O-])nc4C)c3C[C@H]2CN1C(=O)c1ccccc1,0.0989,0.227,-0.045,0.861,1.23,0.204,1.2,-0.0393 (inactive),0.928,-0.281
O=C(N1CCOCC1)[C@@]1(CCS(=O)(=O)c2ccccc2)N=C(c2ccc(OCCCO)cc2)O[C@H]1c1ccccc1,0.448,1.06,0.0671,0.515,1.45,2.31,1.37,0.419 (inactive),1.37,-0.191
CCCC=C(CCC)[C@@H](NS(=O)(=O)c1cccc2cccnc12)c1ccc(-c2ccccc2)cc1,-0.245,0.185,0.103,0.91,1.66,1.08,0.898,2 (inactive),1.41,-0.0417
COC(=O)[C@@]1(Cc2ccc(F)cc2)[C@H]2c3cc(C(=O)N(C)C)n(Cc4ccc(O)c(OC)c4)c3C[C@H]2CN1C(=O)c1ccccc1,0.129,0.196,0.0398,0.531,1.35,1.26,0.786,2.98 (inactive),0.675,1.17
[N-]=[N+]=Nc1ccccc1C[C@]1(C(=O)O)N=C(c2ccc(OCCCO)cc2)O[C@H]1c1ccccc1,0.0867,0.444,-0.0785,0.743,0.448,1.94,1.21,-1.4 (inactive),0.834,-0.199
O=c1cccc(-c2ccc(F)cc2)o1,-0.227,-0.0321,-0.0455,0.255,0.607,-0.219,1.08,0.855 (inactive),0.552,0.643
CC(C)CNC(=O)[C@@]1(C)c2ccccc2C(=O)N(Cc2cc(C(F)(F)F)cc(C(F)(F)F)c2)[C@H]1c1ccc(CO)cc1,0.0317,0.0213,-0.178,-0.278,-0.474,-0.12,0.492,-1.43 (inactive),-0.635,0.0156
Cc1c(NC(=O)/C(C#N)=C/c2ccccc2Cl)c(=O)n(-c2ccccc2)n1C,-0.183,0.0711,-0.009,0.0417,0.935,0.888,1.12,0.311 (inactive),1.27,-0.139
CC(C)N1CC=CC23O[C@@H]4/C=C\CCCOC(=O)C4[C@H]2C(=O)N(CCCCCCO)[C@@H]3C1=O (stereo not given in full),0.59,0.525,-0.0924,0.716,-0.602,2.01,1.03,0.163 (inactive),-0.302,0.139
CCCNC(=O)[C@@]1(Sc2ccc(C)cc2)CC(=O)N(C2CCCCC2)[C@@H]1c1ccc(CO)cc1I,0.152,0.481,-0.0788,0.182,0.517,0.772,1.25,-3.57 (inactive),-0.0962,-0.383
NC(=O)[C@@H]1[C@H]2C(=O)O[C@H](c3ccccc3)[C@H](c3ccccc3)N2[C@H](c2ccc(OCCO)cc2)[C@@]12C(=O)Nc1ccc(C#CCCO)cc12,0.398,0.165,0.0122,0.786,0.472,1.23,1.22,1.62 (inactive),-0.222,-0.236
Cc1ccc(S[C@]2(C(=O)NC(C)C)CC(=O)N(Cc3ccccc3Cl)[C@@H]2c2ccc(CO)cc2)cc1,0.827,-1.59,-0.0474,-0.519,-0.266,1.03,1.37,-3.34 (inactive),-0.519,-0.169
C=CCC(OC(C)=O)[C@@H]1[C@@H](N(Cc2ccc(-c3cccc(C(F)(F)F)c3)o2)C(=O)c2ccc(C)cc2)c2cc(OCCCO)ccc2N1C(=O)Cc1ccc(OC)cc1 (stereo not given in full),0.002,-0.315,-0.0639,0.0732,-0.489,-0.0798,-0.986,-0.287 (inactive),0.382,0.0373
